# Inconclusive results are not listed. Unmarked numbers belong to inactive results. The call rests on the fitted dose curve; in most records, active means well fitted curve in the direction sought with a large enough effect; inconclusive means small, poorly fitted or top-dose-only effect, or another doubt; inactive means no such curve, though single readings can be large or run the other way.
# Biological target: Pyruvate kinase PKM (Homo sapiens) (UniProt P14618)
# Assay: Secondary LDH Assay for Activators of Human Pyruvate Kinase M1 Isoform: for Probe SAR; further: % of control where 0% means no effect
# Conditions: purified hPK-M1, LDH-coupled NADH fluorescence kinetic; series mostly up to 58.2 µM; activity change, negative = inhibition: at the top concentration
# From the text: NIH Chemical Genomics Center [NCGC]
# Matthew G. Vander Heiden, M.D., Ph.D. [Harvard Medical School, 77 Avenue Louis Pasteur, Boston, MA 02115]
# Human pyruvate kinase […] (hPK-M1)enzyme was supplied as a highly purified (>95% pure) preparation from Harvard Medical School and a secondary assay was used to evaluate compounds. This assay couples the formation of pyruvate from […] using lactate dehydrogenase (LDH) and NADH. The depletion of NADH is followed in a fluorescent-based kinetic assay that follows the formation of pyruvate to lactate, as catalyzed LDH. Pyruvate kinase substrates, PEP and ADP, were present in the assay at 0.1 mM and 4 mM respectively. In this kinetic assay initial rates were determined by following the fluorescence of NADH depletion.
# NCGC Assay Protocol Summary:
# Three uL of substrate mix (final concentration, 50 mM Tris-Cl pH 8.0, 200 mM KCl, 15 mM MgCl2, 0.1 mM PEP, 4.0 mM ADP, and 0.2 mM NADH) was dispensed into black-solid 1536 well plates. 23 nL of compounds were delivered by a pin tool and 1 uL of enzyme mix (final concentrations, 10 nM hPK-M1 and 1 uM of LDH) was added. Plates were immediately placed in ViewLux (Perkin Elmer) and NADH fluorescence was determined at 30 second exposure intervals for between 3 and 6 minutes. Data were normalized to the uninhibited controls.
# Chain of Pyruvate kinase PKM (Homo sapiens) (P14618 whole entry, looked up, canonical isoform): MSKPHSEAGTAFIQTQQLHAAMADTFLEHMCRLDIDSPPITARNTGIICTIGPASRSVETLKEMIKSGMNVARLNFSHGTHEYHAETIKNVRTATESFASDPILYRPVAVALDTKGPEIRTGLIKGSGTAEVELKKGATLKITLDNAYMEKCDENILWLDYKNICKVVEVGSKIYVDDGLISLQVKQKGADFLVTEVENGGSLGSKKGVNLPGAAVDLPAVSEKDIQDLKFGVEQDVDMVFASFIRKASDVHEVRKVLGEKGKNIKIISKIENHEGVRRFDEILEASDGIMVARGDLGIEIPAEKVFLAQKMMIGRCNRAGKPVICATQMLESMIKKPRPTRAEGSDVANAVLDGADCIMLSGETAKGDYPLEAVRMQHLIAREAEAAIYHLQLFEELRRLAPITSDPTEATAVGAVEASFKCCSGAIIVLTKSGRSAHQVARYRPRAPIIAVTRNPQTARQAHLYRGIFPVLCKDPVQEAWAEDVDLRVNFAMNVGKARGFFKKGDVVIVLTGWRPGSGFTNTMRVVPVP
row,SMILES,"activity change, negative = inhibition"
1,O=S1(=O)N=C(Oc2ccccc2)c2ccccc21,3.28% [at 82.8 µM]
2,O=C1CCc2cc(S(=O)(=O)Nc3ccccc3F)ccc2N1,4.96%
3,O=C1CCc2cc(S(=O)(=O)Nc3ccncc3)ccc2N1,8.5%
4,Cc1ccc(NS(=O)(=O)c2cc3c(cc2C)OCC(=O)N3)cc1C,1.24%
5,Cc1ccc(NS(=O)(=O)c2ccc(F)cc2)cc1C,2.07%
6,COc1cccc(N2C(=O)c3ccccc3C2=O)c1,6.23%
7,Cc1ccc(NS(=O)(=O)c2ccc3c(c2)NC(=O)CO3)cc1C,15.7%
8,Cc1ccc(NS(=O)(=O)c2ccc3c(c2)n(C)c(=O)n3C)cc1C,-3.97%
9,O=C1CCc2cc(S(=O)(=O)Nc3cccc(Oc4ccccc4)c3)ccc2N1,-2.58%
10,Cc1ccc(NS(=O)(=O)c2ccc3[nH]c(=O)[nH]c3c2)cc1C,15.5%
11,Cc1ccc(NS(=O)(=O)c2cc3c(cc2-c2cn[nH]c2)NC(=O)CO3)cc1C,16.9%
12,COc1ccccc1N1C(=O)c2ccccc2C1=O,11.6%
13,O=S1(=O)N=C(Oc2ccccc2Cl)c2ccccc21,5.42%
14,Cc1ccc(NS(=O)(=O)c2ccc3c(c2)CCO3)cc1C,10.2%
15,Cc1ccc(NS(=O)(=O)c2ccc3c(c2)N(C)CCO3)cc1C,6.74%
16,Cc1ccc(NS(=O)(=O)c2cc3c(cc2Cl)CCC(=O)N3)cc1C,3.19%
17,Cc1ccc(NS(=O)(=O)c2ccc(-c3ccccc3)cc2)cc1C,1.51%
18,O=C1CCc2cc(S(=O)(=O)Nc3cccc(C(F)(F)F)c3)ccc2N1,19.6%
19,O=C1CCc2cc(S(=O)(=O)Nc3ccc4c(c3)CCC4)ccc2N1,-4.44%
20,O=C1c2ccccc2C(=O)N1c1noc2ccccc12,-6.06%

row,SMILES,"activity change, negative = inhibition"
1,O=C1CCc2cc(S(=O)(=O)Nc3cccc(-c4ccccc4)c3)ccc2N1,5.22%
2,O=C1c2ccccc2C(=O)N1c1cncc2ccccc12,-6.7%
3,Cc1ccccc1Nc1c(-c2ccc(Cl)s2)nc2ccccn12,-1.95%
4,O=C1CCc2cc(S(=O)(=O)Nc3ccc(F)cc3)ccc2N1,-3.57%
5,Cc1ccc(NS(=O)(=O)c2ccc3c(c2)CCC(C)(C)O3)cc1C,1.91%
6,Cc1cc(N2C(=O)c3ccccc3C2=O)n[nH]1,-2.21%
7,Cc1ccc(NS(=O)(=O)c2ccc3c(ccn3C)c2)cc1C,7.17%
8,N#Cc1ccc(NS(=O)(=O)c2ccc3c(c2)CCC(=O)N3)cc1,-2.2%
9,Cc1ccc(NS(=O)(=O)c2cc3c(cc2N2CCCCC2)NC(=O)CC3)cc1C,0.398%
10,CCCCN1C(=O)c2ccccc2C1=O,-2.66%
11,O=C1c2ccccc2C(=O)N1c1cccc(=O)[nH]1,6.57%
12,Nc1cc(S(=O)(=O)N2CCN(S(=O)(=O)c3ccc4c(c3)OCCO4)CC2)ccn1,-1.52%
13,O=C1c2ccccc2C(=O)N1Cc1ccccn1,4.1%
14,O=C1c2ccccc2C(=O)N1c1ccc(O)cc1,7.32%
15,Cc1ccc(NS(=O)(=O)c2cc3c(cc2/C=C/c2ccccc2)NC(=O)CO3)cc1C,1.26%
16,O=C1c2ccccc2C(=O)N1c1cccc2ccncc12,-5.12%
17,CN(C)c1cccc(S(=O)(=O)N2CCN(S(=O)(=O)c3ccc4c(c3)OCCO4)CC2)c1,-4.42%
18,Cc1ccc(NS(=O)(=O)c2ccc3c(c2)CCC(=O)N3)cc1Cl,8.26%
19,Cc1ccc(NS(=O)(=O)c2cc3c(cc2C)NC(=O)CO3)cc1C,16.5%
20,Cc1cccc(OC2=NS(=O)(=O)c3ccccc32)c1,2.57%

# Reference: PubChem BioAssay AID2620 (National Center for Advancing Translational Sciences (NCATS), 2010)
